Screening results: PubChem, several laboratories
CYP2C9 inhib: blockers of cytochrome P450 2C9 activity – biochemical, luminescence, ADME assay, primary screen. CYP2C9 Supersomes, luciferin-H conversion. inhibition, % at 5 µM. 96,000 compounds, 20% hits. AID 777, 2007;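 active = blocking of liver enzyme CYP2C9 beyond about 50% at 5 µM, limit read from the data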
Target sequence (P11712 whole entry, looked up): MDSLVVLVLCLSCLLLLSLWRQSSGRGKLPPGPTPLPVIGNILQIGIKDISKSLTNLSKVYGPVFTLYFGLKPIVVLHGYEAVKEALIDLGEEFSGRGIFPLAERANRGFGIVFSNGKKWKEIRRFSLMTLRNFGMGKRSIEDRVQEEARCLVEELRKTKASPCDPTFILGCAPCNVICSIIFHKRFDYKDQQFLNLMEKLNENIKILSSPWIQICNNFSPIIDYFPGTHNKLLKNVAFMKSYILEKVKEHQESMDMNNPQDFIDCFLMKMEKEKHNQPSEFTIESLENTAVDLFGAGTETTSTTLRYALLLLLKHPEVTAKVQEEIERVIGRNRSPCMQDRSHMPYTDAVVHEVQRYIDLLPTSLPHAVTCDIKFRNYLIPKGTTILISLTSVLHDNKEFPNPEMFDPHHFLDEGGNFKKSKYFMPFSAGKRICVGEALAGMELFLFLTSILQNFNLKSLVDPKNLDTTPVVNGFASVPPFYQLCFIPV
CYP2C19 inh: blockers of cytochrome P450 2C19 activity – biochemical, luminescence, ADME assay, primary screen; P33261; CYP2C19 Supersomes, luciferin-H EGE luminescence, 30 min; inhibition, % at 5 µM; 96,000 compounds, 21% hits; AID 778, 2007;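 active = CYP2C19 inhibition above a set limit at 5 µM in the primary screen, cut at about 50% in these data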;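 also: plate controls were negative control wells for no effect and 2.5 mM tranylcypromine positive control for full effect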
CYP2C9 activ: human CYP2C9 activators, primary screen, biochemical, luminescence; Cytochrome P450 2C9 (Homo sapiens), P11712; recombinant CYP2C9, luciferin-H conversion; hits give high values; factor 1 = untreated enzyme, 0 = blocked; activation factor at 5 µM; 96,000 compounds, 1.4% hits; AID 1024, 2008;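 active = activation factor of 2 or more for CYP2C9 at a 5 µM dose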;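 also: 0 = sulfaphenazole-blocked wells and 1 = vehicle-only wells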
CYP2C19 act: human CYP2C19 activators, primary screen, biochemical, luminescence; 96,000 tested, under 10 active; AID 1025, 2008; activation factor at 5 µM; recombinant CYP2C19, luciferin-H EGE luminescence; hits give high values; 0 = fully inhibited enzyme, 1 = untreated enzyme; Cytochrome P450 2C19 (Homo sapiens), P33261;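 active = activation factor of at least 2 at 5 µM in the primary screen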;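 also: 0 = wells with 2.5 mM tranylcypromine and 1 = vehicle-only wells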
Cav32 inh: Cav3.2 calcium influx blockers – cell-based, Fluo-4 calcium fluorescence, FDSS, MLSMR library, primary screen; Voltage-dependent T-type calcium channel subunit alpha-1H (Homo sapiens), O95180; Cav3.2-expressing cells; hits give low values; B-score at 10 µM; 100,000 compounds, 4% hits;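 active = single-dose well whose peak fluorescence ratio is a statistical outlier from its plate by either plate-standardised score or position-corrected B-score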
An asterisk follows results filed as active; x = not tested or not shown. A selection: hits, their analogues and other compounds. The true share with any hit is near 27%.

SMILES	CYP2C9 inhib	CYP2C19 inh	CYP2C9 activ	CYP2C19 act	Cav32 inh
O=C(c1ccsc1)N1CCN(C(=O)c2cccs2)CC1	67.2*	94.7*	0.3	0.1	0.357
N/C(CN1CCCC1=O)=N\OC(=O)c1ccccc1Cl	-5.1	-1.5	1.1	1	1.97
COc1ccccc1C(=O)Nc1ccccc1C(=O)N1CCCC1	8.9	3.5	0.9	1	0.611
COc1cc(C(=O)NC2CC3CCCC(C2)N3CC(=O)Nc2ccccc2)cc(OC)c1OC (centres undefined)	97.1*	80.6*	0	0.2	4.41*
COc1ccc(C[C@H]2c3cc(O)c(OC)cc3CC[N+]2(C)[O-])cc1O (some centres undefined)	x	x	x	x	-0.303
CCCC1=C(C(=O)OCC)C(c2ccc(N(C)C)cc2)n2ncnc2N1 (centres undefined)	13.6	16.3	0.9	0.8	-1
CC1=C(C(=O)Nc2ccccc2)C(c2ccco2)C(C#N)=C(SCC(=O)Nc2cccc(C)c2C)N1 (centres undefined)	72.2*	72.1*	0.3	0.3	-5.45*
CCOc1ccc(NC(=O)c2ccccc2OC)cc1	-226.8	3.1	3.3*	1	x
CCCCc1[nH]c(=O)c(C#N)c2c1CCCC2	23.5	7.6	0.8	0.9	0.53
CCc1ccc(N2C(=O)c3sc4nnc(-c5ccccc5)c(=O)n4c3C2=O)cc1	63.6*	14.3	0.4	0.9	0.0101
C=CCn1c(CSCc2ccc(Cl)cc2)nnc1SCC(=O)NCc1ccccc1	80.6*	86.9*	0.2	0.1	-6.56*
COc1ccc(CNc2ccc(C)cc2)cc1Br	x	x	x	x	-1.74
O=[N+]([O-])c1ccc(Sc2nccn2Cc2ccccc2)cc1	70.3*	95.6*	0.3	0	-0.913
CCC(CC)C(=O)Nc1ccc(Cl)c(Cl)c1	38.2	66.8*	0.6	0.3	-5.17*
Cc1cc(C)n(-c2ncnc3sc4c(c23)CCCC4)n1	13.3	56.8*	0.9	0.4	0.775
CCC(=NC(C)c1ccccc1)c1c(O)n(C)c(=O)n(C)c1=O (centres undefined)	55.6*	67.8*	0.4	0.3	-1.54
CSc1nc(=O)n2cccc(C)c2n1	-3.4	3.5	1	1	1.86
O=C1C2CC=C(Cl)CC2C(=O)N1CN(Cc1ccco1)CN1C(=O)C2CC=C(Cl)CC2C1=O (centres undefined)	33.3	23.6	0.7	0.8	0.287
CCNC(=O)C(C)Sc1ccc(Cl)cc1 (centres undefined)	-19.7	16.7	1.2	0.8	0.957
C=CCSc1nc2c(c(=O)n(C)c(=O)n2C)n1CC	2.1	14.4	1	0.9	-0.00658
COc1cc(OC)cc(C(=O)N/N=C/c2ccc(OC)c(COc3ccc4ccccc4c3)c2)c1	4.5	7.3	1	0.9	x
N#CC1=C(N)OC2=C(C(=O)CCC2)C1c1ccsc1 (centres undefined)	27.6	57.0*	0.7	0.4	-0.896
Cc1nc2ccccc2n1S(=O)(=O)c1ccc(S(=O)(=O)N2CCCCCC2)cc1	25.7	10.7	0.7	0.9	0.0663
O=C(CSc1nnc(C2CC2)n1Cc1ccccc1)c1cc2ccccc2o1	87.8*	92.7*	0.1	0.1	-2.85
Cc1cc2cc(CNC(=O)CC(C)C)ccc2n1C	-6.6	38.5	1.1	0.6	2.1
SMILES	CYP2C9 inhib	CYP2C19 inh	CYP2C9 activ	CYP2C19 act	Cav32 inh
COc1ccccc1OCCn1c(CO)nc2ccccc21	17.7	55.8*	0.8	0.4	-0.316
COc1ccc(S(=O)(=O)Nc2ccc(NC(C)=O)cc2)cc1	90.1*	97.3*	0.1	0	-1.89
CCOC(=O)c1c(NC(=S)NC(=O)c2cnn(CC)c2)sc2c1CCC(C)C2 (centres undefined)	5.3	-8.8	0.9	1.1	0.0844
CCCCCCC(=O)N(O)C1CC(=O)N(c2ccc(Br)cc2)C1=O (centres undefined)	31.7	52.2*	0.7	0.5	-0.942
CCOC(=O)Cc1ccc(NS(=O)(=O)c2ccc(SC)cc2)cc1	71.0*	32.1	0.3	0.7	-6.19*
Fc1ccccc1N1CCN(C(c2cccs2)c2nnnn2CCc2ccccc2)CC1 (centres undefined)	57.3*	69.6*	0.4	0.3	-3.54
COc1ccc(S(=O)(=O)N(CC(=O)NC2CC2)C2CCCCC2)cc1Cl	71.6*	59.4*	0.3	0.4	-0.599
COc1ccc(NC(=O)c2cc(OC)c(OC)c(OC)c2)cn1	41.6	56.0*	0.6	0.4	0.204
O=C(Nc1ccc(F)cc1)c1sc2cc(C(F)(F)F)cnc2c1-c1cccs1	25.4	8.4	0.7	0.9	-0.755
Cc1cc(C)n(-c2ccc(C(=O)C(C#N)c3nc4ccccc4n3C)cc2)n1 (centres undefined)	-2.6	29.6	1	0.7	0.814
COC(=O)CNc1ccc2c(c1)OCO2	x	x	x	x	-1.06
COC(C/C=C\[C@H](O)[C@@H](C)OCc1ccccc1)OC	x	x	x	x	-0.137
Cc1ccc(Cn2nnnc2CN2CCC(O)(c3ccccc3F)CC2)cc1	x	x	x	x	0.0112
Cc1cccc2cc(CN(Cc3cccs3)C3(c4nnnn4C4CCCC4)CCCC3)c(=O)[nH]c12	41.8	11.5	0.6	0.9	0.387
CCCOc1ccccc1C1NC(=O)NC(C)=C1C(=O)OCCOC (centres undefined)	21.7	54.0*	0.8	0.5	1
CCC(=O)N1CCn2c1nc1ccccc12	19.1	-3.0	0.8	1	0.177
O=C(c1ccco1)N1CCN(S(=O)(=O)c2ccc(F)cc2)CC1	14.0	52.8*	0.9	0.5	0.000157
Cc1ccc2nc(-c3ccccc3)cc(C(=O)NCCCn3ccnc3)c2c1	98.0*	81.1*	0	0.2	1.15
CCCc1noc2c1/C(=N\O)CC(CC(C)SCC)C2 (centres undefined)	98.0*	72.6*	0	0.3	-2.15
Cc1ccccc1NC(=O)C1(NC(=O)c2cccc(N3C(=O)CSC3c3ccccc3)c2)CCCCC1 (centres undefined)	45.4	23.0	0.5	0.8	-10.1*
COc1ccc(CN(C)C(=O)COC(=O)c2ccc3c(c2)OCO3)cc1OC	61.0*	32.1	0.4	0.7	-0.238
CCC(C)(C)n1nnnc1CN(Cc1cc2cc(OC)c(OC)cc2[nH]c1=O)C1CCCC1	2.4	23.5	1	0.8	1.14
COc1ccc(/C=N/NC(=O)CCn2c3ccccc3c3ccccc32)cc1O	96.9*	94.4*	0	0.1	-0.0514
O=C(c1cccs1)N1CCN(S(=O)(=O)N2CCCCC2)CC1	6.5	29.4	0.9	0.7	0.272
CC(C)C(=O)Nc1ccc(NC(=O)c2cccc(F)c2)cn1	-2.2	2.5	1	1	0.303
O=C(CSc1nnc2scc(-c3ccccc3)n12)c1ccc2c(c1)OCCO2	-9.6	-7.6	1.1	1.1	0.678
